In PubChem BioAssay AID1159580 (chemical genetic matrix, 2015):
Among all 5,500 compounds or so, about 2,000 (36%) were called active. Not shown: some 18% with an inconclusive outcome. Cut-off read from the data, not from the text of the source: active = normalized growth mostly below about 0.91 (no sharp cut-off); inconclusive = no clear call, values can overlap the other calls; inactive = mostly above about 0.92. The list shows a part of the results.

Experiment: chemical genetic growth profiling, strain panel (AID 1159580);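 note: tested at 20 µM; growth read once vehicle control cultures reached saturation at 30 °C; 1 = growth at the plate median or of vehicle wells; lower values mean less growth of the strain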
Conditions: growth OD
[1] = S. cerevisiae deletion strains, locus YCL061C, strain MRC1, hits give low values
[2] = S. cerevisiae deletion strains, locus YHR030C, strain SLT2, hits give low values

Measured: normalized growth

C#CCOc1c(Cl)cccc1Cl
inactive: S. cerevisiae deletion strains, locus YAL013W, strain DEP1, hits give low values 0.97 | S. cerevisiae deletion strains, locus YBR229C, strain ROT2, hits give low values 0.989 | [1] 0.954 | S. cerevisiae deletion strains, locus YDL101C, strain DUN1, hits give low values 0.962 | S. cerevisiae deletion strains, locus YDL134C, strain PPH21, hits give low values 1.01 | S. cerevisiae deletion strains, locus YDR150W, strain NUM1, hits give low values 0.937 | S. cerevisiae deletion strains, locus YEL061C, strain CIN8, hits give low values 1.01 | S. cerevisiae deletion strains, locus YGR078C, strain PAC10, hits give low values 0.992 | [2] 0.995 | S. cerevisiae deletion strains, locus YHR087W, strain rtc3, hits give low values 1.04 | S. cerevisiae deletion strains, locus YJR043C, strain POL32, hits give low values 0.972 | S. cerevisiae deletion strains, locus YJR075W, strain HOC1, hits give low values 1.03 | S. cerevisiae deletion strains, locus YKL190W, strain CNB1, hits give low values 1.01 | S. cerevisiae deletion strains, locus YLR039C, strain RIC1, hits give low values 0.872 | S. cerevisiae deletion strains, locus YLR058C, strain SHM2 (second series), hits give low values 1.01 | S. cerevisiae deletion strains, locus YLR085C, strain ARP6, hits give low values 0.966 | S. cerevisiae deletion strains, locus YLR262C, strain YPT6, hits give low values 0.838 | S. cerevisiae deletion strains, locus YML094W, strain GIM5, hits give low values 0.987 | S. cerevisiae deletion strains, locus YMR219W, strain ESC1, hits give low values 0.995 | S. cerevisiae deletion strains, locus YMR263W, strain SAP30, hits give low values 0.998 | S. cerevisiae deletion strains, locus YNL153C, strain GIM3, hits give low values 0.982 | S. cerevisiae deletion strains, locus YNL298W, strain CLA4 (second series), hits give low values 0.982 | S. cerevisiae deletion strains, locus YNL322C, strain KRE1, hits give low values 0.986 | S. cerevisiae deletion strains, locus YNR030W, strain Alg12, hits give low values 1.01 | S. cerevisiae deletion strains, locus YPL055C, strain LGE1, hits give low values 0.985 | S. cerevisiae deletion strains, locus YPL241C, strain CIN2, hits give low values 0.989 | S. cerevisiae deletion strains, locus YPR135W, strain CTF4, hits give low values 0.998 | S. cerevisiae strains, strain wild type, hits give low values 0.999

Oc1c(I)cc(Cl)c2cccnc12
active: S. cerevisiae deletion strains, locus YAL021C, strain ccr4, hits give low values 0.0783 | S. cerevisiae deletion strains, locus YAL026C, strain drs2, hits give low values 0.0852 | S. cerevisiae deletion strains, locus YAL030W, strain snc1, hits give low values 0.074 | S. cerevisiae deletion strains, locus YBL061C, strain skt5, hits give low values 0.0782 | S. cerevisiae deletion strains, locus YBR009C, strain hhf1, hits give low values 0.0791 | S. cerevisiae deletion strains, locus YBR023C, strain chs3, hits give low values 0.0818 | S. cerevisiae deletion strains, locus YBR171W, strain sec66, hits give low values 0.115 | S. cerevisiae deletion strains, locus YBR231C, strain swc5, hits give low values 0.0829 | S. cerevisiae deletion strains, locus YBR279W, strain paf1, hits give low values 0.0782 | S. cerevisiae deletion strains, locus YCL011C, strain gbp2, hits give low values 0.0716 | S. cerevisiae deletion strains, locus YCL016C, strain dcc1, hits give low values 0.0859 | [1] 0.0889 | S. cerevisiae deletion strains, locus YCL069W, strain vba3, hits give low values 0.0861 | S. cerevisiae deletion strains, locus YCR088W, strain abp1, hits give low values 0.0839 | S. cerevisiae deletion strains, locus YDL005C, strain med2, hits give low values 0.0947 | S. cerevisiae deletion strains, locus YDL040C, strain nat1, hits give low values 0.0731 | S. cerevisiae deletion strains, locus YDR001C, strain nth1, hits give low values 0.0804 | S. cerevisiae deletion strains, locus YDR069C, strain doa4, hits give low values 0.0805 | S. cerevisiae deletion strains, locus YDR137W, strain rgp1, hits give low values 0.12 | S. cerevisiae deletion strains, locus YDR159W, strain sac3, hits give low values 0.115 | S. cerevisiae deletion strains, locus YDR195W, strain ref2 0.156 | S. cerevisiae deletion strains, locus YDR297W, strain sur2, hits give low values 0.074 | S. cerevisiae deletion strains, locus YDR334W, strain swr1, hits give low values 0.0896 | S. cerevisiae deletion strains, locus YDR335W, strain msn5, hits give low values 0.0873 | S. cerevisiae deletion strains, locus YDR392W, strain spt3, hits give low values 0.119 | S. cerevisiae deletion strains, locus YEL003W, strain gim4, hits give low values 0.0685 | S. cerevisiae deletion strains, locus YEL037C, strain rad23, hits give low values 0.0804 | S. cerevisiae deletion strains, locus YEL061C, strain CIN8 (second series), hits give low values 0.0788 | S. cerevisiae deletion strains, locus YER015W, strain faa2, hits give low values 0.0769 | S. cerevisiae deletion strains, locus YER016W, strain bim1, hits give low values 0.0802 | S. cerevisiae deletion strains, locus YER111C, strain swi4, hits give low values 0.103 | S. cerevisiae deletion strains, locus YER155C, strain BEM2 (second series), hits give low values 0.127 | S. cerevisiae deletion strains, locus YFR010W, strain ubp6, hits give low values 0.0904 | S. cerevisiae deletion strains, locus YGL167C, strain pmr1, hits give low values 0.0969 | S. cerevisiae deletion strains, locus YGL173C, strain kem1, hits give low values 0.088 | S. cerevisiae deletion strains, locus YGL227W, strain vid30, hits give low values 0.0887 | S. cerevisiae deletion strains, locus YGL240W, strain doc1, hits give low values 0.104 | S. cerevisiae deletion strains, locus YGL253W, strain hxk2, hits give low values 0.0777 | S. cerevisiae deletion strains, locus YHR013C, strain ard1, hits give low values 0.139 | S. cerevisiae deletion strains, locus YHR027C, strain rpn1, hits give low values 0.0784 | [2] 0.148 | S. cerevisiae deletion strains, locus YHR079C, strain IRE1, hits give low values 0.134 | S. cerevisiae deletion strains, locus YHR142W, strain chs7, hits give low values 0.104 | S. cerevisiae deletion strains, locus YJL092W, strain hpr5, hits give low values 0.0829 | S. cerevisiae deletion strains, locus YJL095W, strain BCK1 (second series), hits give low values 0.0763 | S. cerevisiae deletion strains, locus YJL095W, strain BCK1, hits give low values 0.127 | S. cerevisiae deletion strains, locus YJL115W, strain asf1, hits give low values 0.101 | S. cerevisiae deletion strains, locus YJL129C, strain trk1, hits give low values 0.102 | S. cerevisiae deletion strains, locus YJL154C, strain vps35, hits give low values 0.0859 | S. cerevisiae deletion strains, locus YJL164C, strain tpk1, hits give low values 0.0769 | S. cerevisiae deletion strains, locus YJL166W, strain qcr8, hits give low values 0.0785 | S. cerevisiae deletion strains, locus YJR066W, strain TOR1, hits give low values 0.00414 | S. cerevisiae deletion strains, locus YKL160W, strain elf1, hits give low values 0.0922 | S. cerevisiae deletion strains, locus YKR026C, strain gcn3, hits give low values 0.0898 | S. cerevisiae deletion strains, locus YKR091W, strain srl3, hits give low values 0.0766 | S. cerevisiae deletion strains, locus YLL001W, strain dnm1, hits give low values 0.0857 | S. cerevisiae deletion strains, locus YLL026W, hits give low values 0.0726 | S. cerevisiae deletion strains, locus YLL041C, strain sdh2, hits give low values 0.0731 | S. cerevisiae deletion strains, locus YLR027C, strain aat2, hits give low values 0.071 | S. cerevisiae deletion strains, locus YLR113W, strain HOG1, hits give low values 0.163 | S. cerevisiae deletion strains, locus YLR221C, strain rsa3, hits give low values 0.0761 | S. cerevisiae deletion strains, locus YLR258W, strain gsy2, hits give low values 0.0743 | S. cerevisiae deletion strains, locus YLR262C, strain YPT6 (second series), hits give low values 0.0974 | S. cerevisiae deletion strains, locus YLR320W, strain mms22, hits give low values 0.0998 | S. cerevisiae deletion strains, locus YLR342W, strain FKS1, hits give low values 0.0803 | S. cerevisiae deletion strains, locus YLR357W, strain rsc2, hits give low values 0.172 | S. cerevisiae deletion strains, locus YLR370C, strain arc18, hits give low values 0.0859 | S. cerevisiae deletion strains, locus YLR384C, strain iki3, hits give low values 0.0798 | S. cerevisiae deletion strains, locus YML120C, strain ndi1, hits give low values 0.0749 | S. cerevisiae deletion strains, locus YMR058W, strain fet3, hits give low values 0.0885 | S. cerevisiae deletion strains, locus YMR125W, strain sto1, hits give low values 0.106 | S. cerevisiae deletion strains, locus YMR129W, hits give low values 0.0728 | S. cerevisiae deletion strains, locus YMR205C, strain PFK2, hits give low values 0.11 | S. cerevisiae deletion strains, locus YMR231W, strain pep5, hits give low values 0.0867 | S. cerevisiae deletion strains, locus YNL071W, strain lat1, hits give low values 0.0765 | S. cerevisiae deletion strains, locus YNL183C, strain NPR1, hits give low values 0.00429 | S. cerevisiae deletion strains, locus YNL209W, strain ssb2, hits give low values 0.076 | S. cerevisiae deletion strains, locus YNL248C, strain rpa49, hits give low values 0.104 | S. cerevisiae deletion strains, locus YNL322C, strain KRE1 (second series), hits give low values 0.0819 | S. cerevisiae deletion strains, locus YNR049C, strain mso1, hits give low values 0.0835 | S. cerevisiae deletion strains, locus YOR001W, strain rrp6, hits give low values 0.0849 | S. cerevisiae deletion strains, locus YOR070C, strain gyp1, hits give low values 0.106 | S. cerevisiae deletion strains, locus YOR080W, strain dia2, hits give low values 0.0874 | S. cerevisiae deletion strains, locus YOR083W, strain WHI5, hits give low values 0.0797 | S. cerevisiae deletion strains, locus YOR106W, strain vam3, hits give low values 0.0829 | S. cerevisiae deletion strains, locus YOR231W, strain MKK1, hits give low values 0.122 | S. cerevisiae deletion strains, locus YOR265W, strain rbl2, hits give low values 0.072 | S. cerevisiae deletion strains, locus YOR270C, strain vph1, hits give low values 0.139 | S. cerevisiae deletion strains, locus YOR290C, strain snf2, hits give low values 0.0977 | S. cerevisiae deletion strains, locus YPL051W, strain arl3, hits give low values 0.0807 | S. cerevisiae deletion strains, locus YPL078C, strain atp4, hits give low values 0.0919 | S. cerevisiae deletion strains, locus YPL106C, strain sse1, hits give low values 0.139 | S. cerevisiae deletion strains, locus YPL240C, strain hsp82, hits give low values 0.0779 | S. cerevisiae deletion strains, locus YPL256C, strain CLN2, hits give low values 0.143
